# In all, about 53,000 sequences went through this assay and about 3,700 (7%) were called active.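 Rule for the calls: active = gene knockdowns whose robust z-score for IL-1 alpha signal is at least 2 or at most -2, so actives lie on both sides; inactive = the rest.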 The full list was thinned out, with actives kept by preference.
# Assay: Components of the Cytosolic LPS Sensing Pathway: Gene Identification via Genome-wide siRNA Screen;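 note: robust z of the log signal after scaling to non-targeting control siRNA wells of the plate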
# Settings: RAW264.7 macrophages, IL-1a HTRF, actives lie on both sides, screened at 100 nM (by protocol), cells primed 5 h with Pam3CSK4 first
# Procedure, shortened: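 IL-1a HTRF of supernatants after 24 hour LipidA transfection of Pam3CSK4-primed (5 hours) RAW264.7 cells, 48h post-siRNA transfection (100 nM). Scores: percent of plate negative-control median, then log-based robust z-score.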
row,Sequence,z-score
1,GGCCAACUUCCUUUUUAAATT against Tomm40,-0.0619 (inactive)
2,GGAAGGAAGCAGAGAGUUATT against Ndel1,2.92 (active)
3,GGUGGAAUUAUGCAUGCUATT against Olfr1094,1.45 (inactive)
4,GCGUCUCAUAGAGUUGGUGTT against Mblac2,0.0617 (inactive)
5,GGGCAGGGACAUUAGUCAUTT against Zfp106,2.88 (active)
6,GACGCAGAUGGUAUUUUUUTT against Orm2,1.24 (inactive)
7,GGAAAAGGUGGCCUACACATT against Rhox11,-1.7 (inactive)
8,GGCUACAAAGGAGUUCCUATT against Sgf29,0.516 (inactive)
9,CCUGAAUGGACAAACAGGATT against Gm6460,-0.193 (inactive)
10,GGUGAUAACUCCGGGCCAATT against Fam3b,2.32 (active)
11,GGCUCUUGCUUUAGUAUUCTT against Ly9,0.99 (inactive)
12,GGAAGUCCAUCAGCUUUAUTT against Wdr78,2.29 (active)
13,GCAGCUGUCCGUAUAUCUUTT against Uxt,0.377 (inactive)
14,GGAAAUCACAUUGUCCUGCTT against 3010003L21Rik,1.13 (inactive)
15,CCCUCAAAGACCUGUACAUTT against Gm266,2.78 (active)
16,GGAAGAAAUGGAAUUGAAGTT against Pcdhga6,0.649 (inactive)
17,CGAGGAUUUCUAUCCUGACTT against Ascc1,-0.764 (inactive)
18,GGACUUCGUGAACAAGAUCTT against Grin2b,-0.439 (inactive)
19,GGUGUUCAGAUGGUUCCCATT against Exosc1,-1.19 (inactive)
20,CCACAAGCUAAUACAUGCUTT against Ubac1,-1.37 (inactive)
21,GGUGACACAGUACAAGAAGTT against Rpl36a,0.318 (inactive)
22,GGAACCAUGGACCUUAAUUTT against Rbm4,0.291 (inactive)

row,Sequence,z-score
1,GGGCAUUGUUGUUUCUAUUTT against Lhfp,-0.0841 (inactive)
2,GGGCUCCACUACCUAAUCATT against Gpr83,-1.07 (inactive)
3,GCCUGUAAGGAGAAUCAGCTT against Car4,0.684 (inactive)
4,CGUGACUAUUCUGAUAAGUTT against Arl15,0.134 (inactive)
5,GGGUAAUCAGAUUGAAAGATT against Dnah5,0.0753 (inactive)
6,CCGCUACCAGAUAAACUCGTT against BC053393,0.984 (inactive)
7,GGAUAUUGAUUCAGUCAAGTT against Rac2,-1.16 (inactive)
8,GGUGAUUCAACUCACUUGUTT against Olfr1353,-1.33 (inactive)
9,CCAAAAAGAGCGAUUACCCTT against Shc1,0.368 (inactive)
10,CGUGGUCGUGAGAUGUUUGTT against Chid1,1.35 (inactive)
11,GCUUUUGAAUGUGUGGACUTT against Ugt2b37,-0.938 (inactive)
12,GGACUGAAGUCCUUGACACTT against Lgi3,-1.46 (inactive)
13,GCCUUUUUACAGCUCAGGUTT against Zfp975,-0.623 (inactive)
14,GGGACAGGAACAAACAAGCTT against Polq,2 (inactive)
15,GGACACAGAAAAAGUUGAATT against Tbc1d4,-0.0174 (inactive)
16,GGUCCCAGUCUAUGAAAACTT against Pym1,1.81 (inactive)
17,GCUUCCUAGAUCAUGACUGTT against Ube2g2,-0.318 (inactive)
18,GGAUCUGAAGCUGAUUACATT against Clca2,2.47 (active)
19,GGACACUGUACAGAAGCUGTT against Asb18,-2.31 (active)
20,UCCCUAACGGCCCUUUUUATT against H4c14,-0.729 (inactive)
21,CGAGCUCAGGCCUAUUAAATT against Cdh12,3.39 (active)
22,GGUGUUCUUGAGCUGUGAGTT against Igfbp7,-2.32 (active)

row,Sequence,z-score
1,GGAAUUUUGCCAGCAAAUGTT against Edaradd,0.624 (inactive)
2,GGUCAGGUAGGGAUAUACATT against Dele1,-1.59 (inactive)
3,GGCUAGAUGACAACCGCAUTT against Flrt1,1.13 (inactive)
4,CCUUCAAUCUUUCUUUCUGTT against Olfr1465,-0.635 (inactive)
5,GGAGCUUCUUGACCUCGUGTT against Frmd4a,0.184 (inactive)
6,CCAUAUUUGAAGAAGUCCATT against Espl1,-0.325 (inactive)
7,GGACCAAGUAUCAUGAUGUTT against Zfp369,0.222 (inactive)
8,CCUACAGUACUUCAAGCGGTT against Hip1,-1.37 (inactive)
9,GCCAUCUGCUUUAACCUCUTT against Aebp2,0.238 (inactive)
10,CGCCUUCAUAAUGUAGUUGTT against Defb37,0.601 (inactive)
11,GGAGAUCCUCAUUUGUGUGTT against Ftmt,-1.99 (inactive)
12,UGCCUCAAUCAUAAGUCCCTT against Olfr730,-0.551 (inactive)
13,GGAGACAUUGCUAUAUAUGTT against Hmgcs1,-0.207 (inactive)
14,CCAGUAGCACGUGUUAUUUTT against Rbmy,0.0944 (inactive)
15,GCACAAAUUUGGUAGUGUUTT against Nup50,-1.53 (inactive)
16,GGGAAAUUGUGUAGCAGCUTT against Slc25a29,-2.76 (active)
17,GGUUGAAGGAGUGUUUUAUTT against Rtcb,2.09 (active)
18,GGAGGAACCUAAUUGAAUGTT against Cmbl,0.183 (inactive)
19,GGAUGAGCAGAUGCUCCAATT against Mtmr7,0.451 (inactive)
20,GGGAUUUGAGCAUCUUUCCTT against Lrrc40,0.571 (inactive)
21,GGACCACUACAUCAUAUACTT against Lcn4,-1.17 (inactive)
22,GUCUGAGCGACUGUCUCCATT against Mef2b,-2.17 (active)

row,Sequence,z-score
1,GAUCAUCGGCAUUUUGAACTT against Il4,-0.527 (inactive)
2,GGCUGACUUCGUUUUCAUGTT against Derl3,-2.01 (active)
3,GCAGGUAAGUUAAAUGAUGTT against Ccdc148,0.961 (inactive)
4,GGUGGAAUGAAAGAACAAGTT against Klhl13,1.74 (inactive)
5,GCAAGCUACAUGCAUACAUTT against Zfp945,3.59 (active)
6,GCAGAAUGUCACUAAGUGCTT against Sdcbp2,0.271 (inactive)
7,GGUUAUCAUGAGGCCUUGGTT against Olfr1339,-2.38 (active)
8,GGUCAAUUAUGAAGCACCUTT against Pabpc4,0.158 (inactive)
9,GGUCACAAAGAAGAAUCACTT against Heg1,-2.31 (active)
10,GGCAUUGGAAUAAAAUUUGTT against Rfk,0.267 (inactive)
11,GGCUGAGAACAUCAAAAAATT against Folh1,0.816 (inactive)
12,CGGCUCGUUGAAGAACAAATT against Afap1,-1.32 (inactive)
13,GGUGAAGAUUGAGAAGGAGTT against Aifm3,-2.05 (active)
14,GGAACCUGAAAAUGUAUGUTT against Cxcl10,0.988 (inactive)
15,GGAAGAUUUCUUCAAACGCTT against Lhx4,-0.167 (inactive)
16,GCUUGAAGUCUCUUGCUGGTT against Nhlrc2,3.53 (active)
17,GCGCACAAAAAACAUGAUATT against Plaat5,0.211 (inactive)
18,CCCUAUAAGCAACUUAUGCTT against Tor1aip1,-0.115 (inactive)
19,GCCAGUCAUCUUUGUAGUCTT against Olfr411,-0.777 (inactive)
20,GGAACACUGGGAACGUAUCTT against Ifnk,0.00139 (inactive)
21,GCUGAGUCCAUUGAAGAAGTT against Pebp4,0.255 (inactive)
22,GGGACCCAAGGAUAUGAAUTT against Rbsn,0.6 (inactive)

row,Sequence,z-score
1,GGAGUGCUGAUAAAAGAAGTT against Atp5mpl,-0.952 (inactive)
2,GGAGCUGAACCUGAGCUAUTT against Tlr9,-0.341 (inactive)
3,GCUUGGGUCAUAGGGAUGATT against Olfr1288,-0.371 (inactive)
4,GGGAUUGGUUAUUUUACAUTT against Trmt12,-0.578 (inactive)
5,GGAUCUCCCUCUAAAUAUUTT against Hsp90aa1,-0.138 (inactive)
6,GGUCUUUGAGAAGUACCACTT against Chst3,-0.22 (inactive)
7,GGUAUCCUGAUUGUUGAGUTT against Fam228a,1.18 (inactive)
8,CGAGAAUACAUUGAGGAGUTT against Hook2,0.926 (inactive)
9,GGCAAUGUUUACAAGUUCCTT against Ralgps1,0.491 (inactive)
10,GCUGCUUUAGCUUAGUUUUTT against Vwa7,0.457 (inactive)
11,CCAAGCUUAUUGACAAUGATT against Spta1,0.213 (inactive)
12,CCGUUCCAUCAUUAAGACCTT against Tssk2,0.359 (inactive)
13,GGUGGACAAGACUAAAACATT against Podxl,-0.253 (inactive)
14,GGUAUACACAUGAAAACCATT against Ccdc137,-0.548 (inactive)
15,GGAGAUCUAUUGGAUCCAUTT against Trim12a,0.337 (inactive)
16,GGCUUUGUAGCGAUAACAATT against D930030D11Rik,-0.936 (inactive)
17,GGCCUCAGCUCACAACAAATT against Sf3b4,-1.71 (inactive)
18,GCAUCUCUUACUAAGAUUATT against Anxa4,-0.433 (inactive)
19,GCAGCUAACUCCAAGUCAGTT against Tfam,-1.42 (inactive)

# From PubChem BioAssay AID1508600 (Functional Genomics Laboratory (NCATS/FGL), 2020)
